# Assay outcomes from PubChem.
# Sampled rows, rich in hits. Any-hit rate of the full collection: about 2.9%.
# ADAM17 inh = ADAM17 inhibitors, primary screen, biochemical, QFRET | Disintegrin and metalloproteinase domain-containing protein 17 (Homo sapiens), P78536 | recombinant ADAM17, EDANS/DABCYL FRET peptide cleavage | inhibition, % at 6.95 µM | 0.83% of 370,000 active;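 active = inhibition above the mean of compounds lying between control limits plus 3 SD, set per campaign, cut at about 8.5% in these data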;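 note: 0% = DMSO-only wells as the low control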
# ADAM10 inh = human ADAM10 inhibitors, primary screen, biochemical, QFRET, HTS; recombinant ADAM10, EDANS/DABCYL FRET peptide cleavage, 3 h; inhibition, % at 7 µM; AID 720582, 2013; 0.62% of 370,000 active; Disintegrin and metalloproteinase domain-containing protein 10 (Homo sapiens), O14672;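 active = inhibition above a per-campaign cutoff equal to the mean of compounds falling between control-based bounds plus 3 SD, cut at about 20% in these data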;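 note: 0% = DMSO wells while the 100% control is not disclosed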
# PLCb3 inh = human PLC-beta3 inhibitors, primary screen, biochemical, fluorescence; 1-phosphatidylinositol 4,5-bisphosphate phosphodiesterase beta-3 (Homo sapiens), Q01970; Purified PLC-beta3, fluorogenic substrate; inhibition, % at 12.2 µM; 0.18% of 370,000 active; AID 720704, 2013; in the data active = inhibition above about 11%;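 note: 0% = median of compound wells on plate and 100% = full blocker control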
# PLC-gamma1 inh = PLC-gamma1 enzyme inhibitors, primary screen, biochemical, fluorescence, purified enzyme; 1-phosphatidylinositol 4,5-bisphosphate phosphodiesterase gamma-1 (Homo sapiens), P19174; fluorogenic substrate; inhibition, % at 12.2 µM; 0.84% of 370,000 active; in the data active = inhibition above about 9.5%
# KLK7 zymogen act = proKLK7 zymogen activators, primary screen, biochemical, fluorescence intensity | Kallikrein-7 (Homo sapiens), P49862 | purified proKLK7, EDANS-DABCYL substrate fluorescence; 100% is mature enzyme control, 0% vehicle | activation, % at 7 µM | 0.9% of 370,000 active;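 active = activation above the mean of all tested compounds plus 3 SD, computed per campaign excluding outliers beyond control limits, cut at about 13% in these data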
# KLK7 act conf = proKLK7 zymogen activators, confirmation, biochemical, fluorescence intensity, triplicate | shares compounds with KLK7 zymogen act | purified proKLK7, EDANS-DABCYL substrate fluorescence; scaled: vehicle 0, mature enzyme 100 | activation, % at 7 µM | 68% of 3,200 active;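 active = activation, as change over the incubation, above the mean of all tested compounds plus 3 SD, cut at about 13% in these data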
# EDANS-DABCYL int = EDANS-DABCYL substrate optical interference, artefact control for kallikrein-7 zymogen activator project, biochemical, fluorescence intensity, high throughput; shares compounds with KLK7 zymogen act; no enzyme, 4 h; solvent 0%, active enzyme control 100%; activation, % at 7 µM; 80% of 3,200 active;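 active = activation above the all-compound mean plus 3 SD, ignoring values outside control-based bounds, cut at about 4.8% in these data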;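 note: value is the 4 h activation minus the activation read at time zero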
# K7 EDANS ctr = counter-screen for kallikrein-7 activators: EDANS-DABCYL interference, dose response; shares compounds with KLK7 zymogen act; EC50, µM; EDANS-DABCYL peptide fluorescence interference, no enzyme; 20% of 250 active; AID 720493;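 active = compounds that raise the fluorescence signal in this interference counterscreen, with EC50 at or below 10 µM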;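 note: intact quenched peptide substrate alone read at 355 nm excitation and 520 nm emission; signal is fluorescence gain from T0 to T4 after four hours at room temperature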
# Active calls of the source: *; i = inactive; . = no result given.
SMILES,ADAM17 inh,ADAM10 inh,PLCb3 inh,PLC-gamma1 inh,KLK7 zymogen act,KLK7 act conf,EDANS-DABCYL int,others
Cc1ccc2c(c1)COc1c3ccc(C(=O)N[C@@H](C)CO)cc3nn1-2,-146,-500,-215,-181,14*,7,4,
CC(C)OCCOc1ccc2oc(-c3ccco3)cc(=O)c2c1,-461,i,i,i,24*,37*,-6,K7 EDANS ctr=>69
CCN1CCN(c2nnc(-c3ccccc3)c3ccccc23)CC1,1,3,-3,4,0,.,.,
Cc1coc2c1c(C)cc1oc(=O)c(CC(=O)NCCC(=O)O)c(C)c12,-365,i,i,i,30*,64*,75*,
CNc1cccc(-c2cc(OC)c(OC)c(OC)c2)n1,-18,-64,-7,-7,0,.,.,
NC(=O)COc1ccc2cc(-c3ccccc3)c(=O)oc2c1,i,i,i,i,59*,63*,64*,
CNc1cncc(-c2cccc(C(=O)NC3CC3)c2)n1,i,i,i,i,54*,47*,55*,
O=C(Nc1ccc(F)cc1)c1sc2cc(C(F)(F)F)cnc2c1-c1cccs1,-5,-10,-9,-5,-1,.,.,
O=C(COC(=O)c1ccccc1NCCO)NCc1cccs1,-345,i,-459,-427,18*,19*,21*,
CCOc1ccccc1OCCCC(=O)ON=C(N)c1ccccc1,1,-2,0,3,-1,.,.,
COc1cc2c(cc1OC)C(c1cc(OC)c(OC)c(OC)c1)C1(O)C(=O)OCC1(O)C2 (stereo not drawn),-1,0,3,1,57*,0,1,
Cc1cccc(NC(=O)c2cccc(NC(=O)c3ccco3)c2)c1C,-5,8,0,2,1,.,.,
CCCN(CCC)CCNC(=O)CCC(=O)Nc1ccc2nc(N3CCN(C)CC3)cc(C)c2c1,i,i,i,i,25*,120*,121*,
COC[C@@H]1CCCN1c1ccc2c(c1)O[C@H](COCc1ccccc1)CN([C@@H](C)c1ccccc1)S2(=O)=O,-3,-15,1,3,-1,.,.,
N#CC1=C(N)C(C#N)(C#N)[C@H](c2ccoc2)[C@H]2CN(Cc3ccccc3)CC=C12,-72,-227,-378,-283,13*,2,3,
CCOC(=O)CC[C@@H]1CC[C@]2(CCCN(C(=O)C3CCCCC3)C2)O1,-5,-4,-5,4,0,.,.,
N#CC(Sc1ccccn1)c1ccc(Cl)cc1 (stereo not drawn),-40,-120,-456,-457,16*,10,12*,
CCCOc1ccc(/C=C2\SC(N)=NC2=O)cc1OC,-6,-3,-34,-28,18*,0,-2,
Cc1ccc(/C=C/c2nc3ccccc3[nH]2)o1,-55,-158,i,-390,21*,31*,30*,
CN(C)C=Nc1ccc2nc3c(cc2c1)[nH]c1ccccc13,i,i,i,i,49*,50*,41*,K7 EDANS ctr=>69
Nc1nc2ccccc2cc1C(=O)NCc1ccc(-c2ccccc2)cc1,-12,-47,-107,-88,0,.,.,
CC(C)(C)OC(=O)CNC(=O)c1[nH]cnc1C(=O)NCC(=O)OCc1ccccc1,0,6,1,1,0,.,.,
Cc1ccc(CNC(=O)CO/N=C/c2ccc(C(C)(C)C)cc2)cc1,-3,8,-3,2,0,.,.,
O=C(NCc1ccco1)c1cccc(-c2cncc3nccn23)c1,-323,i,-242,-207,16*,20*,19*,
Cc1cccn2c(=O)c(/C=C(\C#N)C(N)=O)c(N3CCN(Cc4ccc5c(c4)OCO5)CC3)nc12,-297,i,-138,-130,15*,3,3,
SMILES,ADAM17 inh,ADAM10 inh,PLCb3 inh,PLC-gamma1 inh,KLK7 zymogen act,KLK7 act conf,EDANS-DABCYL int,others
C/C(=N\NC(=O)c1cc(-c2ccc(C)s2)[nH]n1)c1ccncc1,0,6,0,-2,0,.,.,
O=C(C1CCCN(S(=O)(=O)c2ccccc2F)C1)N1CCN(Cc2ccccc2)CC1 (stereo not drawn),0,3,-1,2,0,.,.,
Oc1ccc(-c2nc3ccccc3s2)cc1,-133,-449,-112,-84,-21,.,.,
COc1ccc(-c2cn3cccnc3n2)cc1NC(=O)CC(C)C,-105,-331,i,i,4,.,.,
CCCc1cc(=O)oc2c3c(cc(OCC(=O)N[C@@H](CSC)C(=O)O)c12)OC(C)(C)CC3,i,i,i,i,32*,35*,31*,
O=C(CCn1nnc2ccccc21)N1CCN(c2ccccc2F)CC1,-1,-2,-1,1,0,.,.,
CC(=O)N1CCc2cc3nc(C)cc(C)c3cc21,-127,-373,-189,-156,25*,2,3,
Clc1ccc(-c2nnc(SCc3cccc4ccccc34)n2-c2ccc(Cl)cc2)cc1,7,9,3,4,0,.,.,
CC(C)CNC(=O)COC(=O)c1ccc(F)cc1Cl,-4,-3,-6,0,-1,.,.,
Cc1cc(=O)oc2c3c(cc(OCC(=O)N4CCC(C(=O)O)CC4)c12)OC(C)(C)CC3,i,i,i,i,48*,65*,61*,
O=C(CSc1ccccc1F)NNC(=O)c1cncc(Br)c1,-2,-2,-2,6,0,.,.,
Cc1nn(C(=O)N2CCOCC2)c(C)c1CN1C(=O)c2ccccc2C1=O,-3,-4,-3,-1,-1,.,.,
